In the library only some 9% were active in any assay of this set; here they are far more common.
HTT aggregate: inhibitors of mutant huntingtin aggregate formation in PC12 cells; Potency, µM (series often up to 46.1 µM), for inactives: top-dose activity change, negative = inhibition, actives largely listed as inhibitors; PC12 HttQ103-GFP aggregates, Acumen cytometry, 40 h; hit rate 1.1% among 220,000; also: % is scaled to controls: 0 for no effect and ±100 for the full control effect; nearly all actives have a fitted effect of over 60% in size
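Inducible Q103 Huntingtin exon 1–GFP PC12 line, 1500 cells/well in phenol red free DMEM with 5% equine and 5% calf serum. Tebufenozide 100 nM induced expression; compounds titrated; aggregates quantified by cytometry.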
HTT ATP protect: cytoprotection in Huntington HTT-Q103 PC12 cell model | hit rate 0.14% among 230,000 | AID 1471 | PC12 HTT-Q103 induced, cytoprotection, ATP luminescence, 40 h | Potency, µM (top dose mostly 56.4 µM), inactives show cytoprotection (ATP increase), hits mostly activators; also: % of control where 0% means no effect; nearly all actives have a fitted effect of over 45% in size
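Compounds added alongside 100 nM tebufenozide, which induces toxic Q103 huntingtin exon 1-GFP in stable PC12 cells; surviving cells quantified by luminescent ATP measurement. Medium: phenol red-free DMEM, 5% equine and 5% calf serum.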
ALDH1A1 block: inhibitors of human aldehyde dehydrogenase 1A1 | Potency, µM (titrated, usually from 75.3 µM), inactives show at the highest dose activity, negative = inhibition, actives largely listed as inhibitors | AID 1030 | hit rate 7.3% among 220,000 | Purified ALDH1A1, NADH fluorescence, propionaldehyde substrate; active = well fitted inhibition curve with a large enough effect, not every such curve was filed as active; inconclusive = small, poorly fitted or top-dose-only effect, or another doubt; inactive = no such curve, though single readings can be large or run the other way;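 also: plate controls were no enzyme wells and a reference inhibitor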
Target sequence (P00352 whole entry, looked up): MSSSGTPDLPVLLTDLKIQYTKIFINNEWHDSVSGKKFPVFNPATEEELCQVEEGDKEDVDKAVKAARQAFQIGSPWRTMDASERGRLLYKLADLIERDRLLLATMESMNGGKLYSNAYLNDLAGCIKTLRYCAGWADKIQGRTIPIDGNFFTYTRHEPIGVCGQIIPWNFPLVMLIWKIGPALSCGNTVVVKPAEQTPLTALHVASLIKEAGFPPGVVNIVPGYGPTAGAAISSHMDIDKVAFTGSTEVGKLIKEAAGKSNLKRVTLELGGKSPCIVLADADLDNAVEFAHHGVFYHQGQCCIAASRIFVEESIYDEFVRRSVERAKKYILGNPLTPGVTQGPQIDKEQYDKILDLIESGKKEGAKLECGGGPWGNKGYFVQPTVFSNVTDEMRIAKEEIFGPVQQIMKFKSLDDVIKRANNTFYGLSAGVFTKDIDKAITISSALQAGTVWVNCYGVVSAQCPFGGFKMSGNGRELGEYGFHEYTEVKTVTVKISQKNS
KinaseGlo FLuc: counter-screen: inhibitors of Kinase-Glo firefly luciferase; Potency, µM (series often up to 38.3 µM), for the others: at the highest dose activity change, negative = inhibition, hits mostly inhibitors; AID 1379; Kinase-Glo luciferase, ATP luminescence, 8 min; hit rate 0.28% among 200,000; also: % is scaled to controls: 0 for no effect and ±100 for the full control effect; nearly all actives have a fitted effect of over 60% in size
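Light output from Kinase-Glo luciferase with luciferin and 10 uM ATP in 50 mM imidazole pH 7.2, KCl, MgCl2, Tween 20, BSA; compound pin-delivered, 8-min ambient incubation, then luminescence read.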
LMNA splice mod: modulators of lamin A splicing. HeLa LMNA splicing GFP/RFP minigene ratio, 48 h. Potency, µM (series often up to 46.1 µM), for inactives: at the highest dose ratio change, negative = inhibition, usual class: inhibitors. hit rate 0.01% among 200,000; active = well fitted inhibition curve with a large enough effect in the signal ratio, with a control signal flat, not every such curve was filed as active; inconclusive = small, poorly fitted or top-dose-only effect, or effect the other way, or a change in a side signal; the % refers to the signal ratio; also: % is scaled to controls: 0 for no effect and ±100 for the full control effect
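S3 HeLa cells stably expressing lamin A-EGFP splicing minigene plus DsRed2, 600 cells/well, 48 h compound exposure at 37C. Laser-scanning cytometry; analysed as GFP (500-530 nm)/RFP (575-640 nm) total intensity ratio; 0.5% DMSO vehicle.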
HPGD inh: inhibitors of human 15-hydroxyprostaglandin dehydrogenase (HPGD); purified HPGD, NADH fluorescence kinetic, PGE2 substrate; Potency, µM, for inactives: at the highest dose activity change, negative = inhibition, most hits filed as inhibitors; AID 894; hit rate 4.3% among 150,000; P15428; active = well fitted inhibition curve with a large enough effect, not every such curve was filed as active; inconclusive = small, poorly fitted or top-dose-only effect, or another doubt; inactive = no such curve, though single readings can be large or run the other way; also: % is scaled to controls: 0 for no effect and ±100 for the full control effect
Target sequence (P15428 whole entry, looked up): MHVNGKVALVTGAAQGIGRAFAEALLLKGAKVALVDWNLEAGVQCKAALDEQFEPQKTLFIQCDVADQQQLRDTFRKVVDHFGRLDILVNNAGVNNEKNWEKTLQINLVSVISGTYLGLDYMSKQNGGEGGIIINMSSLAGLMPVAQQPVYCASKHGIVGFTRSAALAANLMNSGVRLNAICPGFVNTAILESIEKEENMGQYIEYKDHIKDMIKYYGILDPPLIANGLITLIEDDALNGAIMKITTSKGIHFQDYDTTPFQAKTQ
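20 nM HPGD preincubated 15 min at room temperature with compound in 50 mM Tris-HCl pH 8, 0.01% Tween 20. Started with 1 mM NAD+ and 30 uM prostaglandin E2; NADH fluorescence (360/450 nm) read 5 times over 30-s intervals, last minus first.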
Active calls of the source: *; u = inconclusive; x = not tested or not shown; [ ] = remark or other dose. Unless noted, calls follow the shape of the dose curve; as a rule, active = well fitted curve in the direction sought with a large enough effect; inconclusive = small, poorly fitted or top-dose-only effect, or another doubt; inactive = no such curve, though single readings can be large; an effect the other way counts as inactive or inconclusive. Potency is read from the fitted curve at half-maximal effect.

SMILES	HTT aggregate	HTT ATP protect	ALDH1A1 block	KinaseGlo FLuc	LMNA splice mod	HPGD inh
O=C(C[n+]1ccccc1)Nc1ccccc1Br	-14%[9.22 µM]	12%[10 µM]	1.8µM*	-2%	x	x
COC(=O)CN1C(=O)C2(C(C#N)=C(N)Oc3cc(C)oc(=O)c32)c2ccccc21 (stereo not given)	8%	-136%	6.3µM*	1%	3%	-16%
O=c1c(-c2ccco2)[n+]([O-])c2ccccc2n1OCc1ccccn1	16%	-13%	10µM*	-1%	10%	-19%
Cc1cc(C)nc(-n2nc(C)cc2Nc2ccccc2)n1	u	-27%[0.074 µM]	u	2%	u	-6%
CC1CCCCN1C(=O)CSc1nc2cc3c(cc2c(=O)n1Cc1ccc2c(c1)OCO2)OCO3 (stereo not given)	-17%	-8%[0.074 µM]	22µM*	2%	1%	-27%
CC(C)N(Cc1ccccc1)C(=O)/C=C/c1ccccc1[N+](=O)[O-]	6%[9.22 µM]	17%[10 µM]	5.6µM*	0%	u	x
Cc1c(CCOC(=O)CC23CC4CC(CC(C4)C2)C3)sc[n+]1Cc1ccccc1	11µM*	-60%	u	-5%	4%	6%
COc1cccc(C(=O)CN2CCN(S(=O)(=O)c3ccc(Cl)cc3)CC2)c1	x	x	x	x	-16%[46 µM]	x
CCC(=O)OCC(=O)Nc1ncc(C(F)(F)F)cc1Cl	-7%[9.22 µM]	-9%[10 µM]	1%	x	x	x
Cc1ccc(-n2cc(CN3CCN(Cc4nccn4C)CC3)c(-c3ccc(F)cc3)n2)cc1	-4%[9.22 µM]	-9%[10 µM]	25µM*	-2%	x	x
CCN1CCN(C(=O)Cn2c(-c3cccs3)cc3cc(Cl)ccc32)CC1	x	x	x	x	-20%[46 µM]	x
Cc1ccc(C(=O)NN2C(=O)CSC2=S)cc1	1%	x	1%	3%	-9%	-12%
O=C(CSc1nc(SCC(=O)NCc2ccccc2)n(-c2ccccc2)n1)NCc1ccccc1	-8%	-18%	u	-2%	5%	-27%
CCCCn1c(=O)[nH]c(=O)c2c1nc(-c1ccc(OCCC)c(OCC)c1)n2CCOC	3%	-51%	u	1%	-7%[46 µM]	x
C[N+]1=C(/C=C/Nc2ccccc2Cl)C(C)(C)c2ccccc21	13µM*	12%[10 µM]	u	-2%	u	-22%
O=C1OC(c2ccccc2)=C/C1=C/N1CCCCC1	u	-11%[10 µM]	10µM*	-5%	29%	u
CC(/C=C1\NC(=S)NC1=O)=C\c1ccccc1	-15%[9.22 µM]	-22%[10 µM]	x	x	x	x
C=CCn1c(COc2ccccc2)nnc1SCC(=O)O	14%	-11%[10 µM]	9%	2%	-4%	-4%
O=C(Cc1ccc(Cl)cc1)Nc1ccc(NC(=O)c2ccccc2)cc1	24%	2%[10 µM]	u	-3%	-9%	u
O=C(CCl)Nc1cc(-c2ccccc2)nn1-c1ccccc1	8%	-30%	1.3µM*	-6%	u	-10%
Cc1ccc(NC(=O)c2ccc(Nc3ccccc3F)nc2)cc1	-5%	-13%[10 µM]	-1%	-2%	-18%	-7%
FC(F)(F)c1cc(Oc2ccc(Cl)cc2)nc(-c2ccccn2)n1	5%	7%	-5%	-5%	-5%	2%
O=C(Nc1ccc(Br)cc1Cl)c1cnccn1	-4%	-7%	-4%	3%	-2%	-12%
COc1ccc(-c2cc(OC)c3c(C)oc(C)c3c(=O)c2)cc1OC	u	-28%	11µM*	-3%	u	28µM*
Cc1ccc(-c2ccc(CCC(=O)O)o2)cc1	8%	-10%	u	0%	12%	-19%
SMILES	HTT aggregate	HTT ATP protect	ALDH1A1 block	KinaseGlo FLuc	LMNA splice mod	HPGD inh
NC(=O)/N=N/C(N)=O	x	-2%	0.45µM*	x	x	10µM*
C/C(=C1/C(=O)N(c2ccc([N+](=O)[O-])cc2)N=C1c1ccccc1)N(C)C	13µM*	-38%	-8%	-6%	u	-1%
O=C1NC(=S)N/C1=C/c1cc([N+](=O)[O-])ccc1N1CCOCC1	6%	-16%	25µM*	0%	-23%[46 µM]	x
CN(C)/C=C/C(=O)c1ccc(Cl)cc1	11%	-8%	-6%	-6%	-8%	18µM*
Cn1c(SCC(=O)Nc2ccc3nc(SCC(=O)N4CCCC4)sc3c2)nnc1-c1ccc(N)cc1	-4%	-10%	13µM*	-2%	17%	8.9µM*
CCn1ncc(Br)c1C(=O)Nc1ccc(F)cc1F	-14%	-6%	-8%	1%	0%	-13%
COc1ccc(/C=C/C(=O)c2ccc(O)cc2O)cc1OC	x	x	u	-3%	x	14µM*
CCC(=O)OCCNc1cc(SCCC(=O)OC)c2nonc2c1[N+](=O)[O-]	u	2%[10 µM]	u	0%	u	u
O=C(Nc1ccccc1)c1cc2ccccc2o1	-11%	u	9%	13µM*	-4%	-16%
COC(=O)c1cc(=O)nc2scc(C)n12	0%	-28%	22µM*	3%	4%	-7%
O=C(O)C1CCCN(S(=O)(=O)c2cccs2)C1 (stereo not given)	3%	4%[10 µM]	1%	-1%	-8%	-14%
COC(=O)c1c(NC(=O)c2ccco2)sc(C(=O)N2CCCC2)c1C	-10%	-6%	14µM*	11%	-3%	18µM*
N#Cc1c(Nc2ccc(F)cc2)sc(C(=O)c2ccc(F)cc2)c1N	7%	-11%	22µM*	-4%	6%	u
N#Cc1c(Nc2ccccc2)sc(C(=O)c2ccccc2)c1N	-5%	20%[10 µM]	13µM*	5%	-8%	-29%
Cc1ccc2oc(C(=O)Nc3nnc(C)s3)c(C)c2c1	-10%	-76%	4%	-5%	-4%	-23%
Cc1nnc(SCC(=O)Nc2sc3c(c2C(N)=O)CCCC3)[nH]c1=O	16%	-3%	-5%	5%	13%	-13%
O=C1CCCCCN1Sc1ccccc1	-3%	19%	-13%	x	0%	x
CS(=O)(=O)Nc1ccc(N2CCCCC2)c(Cl)c1	10%	10%[10 µM]	-7%	-1%	-16%	7.1µM*
COc1ccc(Cn2c(SCc3cc(C)ccc3C)nc3cc(OC)c(OC)cc3c2=N)cc1	3.2µM*	-74%[10 µM]	u	-1%	u	u
Cc1ccc(S(=O)(=O)N2CCN(Cc3nc4ccc(C)cc4o3)CC2)c(C)c1	x	x	x	x	-3%[46 µM]	x
CC(=O)Nc1ccc(NC2=C(Cl)C(=O)c3ccccc3C2=O)cc1	u	-170%	u	u	u	x
NNC(=O)c1ccc(COc2ccc3ccccc3c2)cc1	-13%[9.22 µM]	3%[10 µM]	x	x	x	x
Cc1cccc(OCCNc2cc(N3CCN(C)CC3)ccc2[N+](=O)[O-])c1	0%	8%[10 µM]	-9%	1%	-14%	-23%
Cc1noc(/C=C/c2ccco2)c1S(=O)(=O)N1CCC(C(=O)NC(C)c2ccccc2)CC1 (stereo not given)	6%	-25%	u	0%	8%	-10%
CCOC(=O)C1(C(F)(F)F)N=C(c2cccnc2)OC(N2CCOCC2)=N1 (stereo not given)	2%	-7%	8%	1%	5%	-15%
